Results: publication PMC4081100, “A DNA-binding-site landscape and regulatory network analysis for NAC transcription factors in Arabidopsis thaliana”

Key:
Experiment in all cases: universal protein binding microarray (PBM); transcription factors of Arabidopsis thaliana; high values mean tight binding
GST-ANAC092(1-176) = target: T1, GST-ANAC092(1-176) (Arabidopsis thaliana, UniProt Q9FKA0 1-176); details: protein: recombinant; tags: GST; chain copies: 2; dsDNA, one strand shown
T1 sequence: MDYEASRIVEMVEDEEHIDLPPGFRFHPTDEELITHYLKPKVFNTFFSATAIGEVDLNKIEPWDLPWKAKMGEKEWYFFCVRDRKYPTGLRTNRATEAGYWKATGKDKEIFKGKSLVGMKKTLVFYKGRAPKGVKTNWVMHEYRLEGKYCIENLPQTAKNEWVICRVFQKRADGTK
How it was run: (§1)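 For zinc-finger proteins, zinc acetate was added while GST-tagged NAC-domain, full-length or DNA-binding-domain proteins were induced in cells. Purification used glutathione–Sepharose 4B, and quantification used A280 or anti-GST western blot. Custom all-10-mer Agilent 4 × 180K arrays, made double-stranded by primer extension, each received a protein at 200 to 500 nM final in duplicate. Scoring covered gapped and ungapped 8-mers, with binding given as the normalised enrichment score (E-score).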

GST-NTL6(1-168) = GST-NTL6(1-168) (Arabidopsis thaliana, UniProt Q9SCK6 1-168); details: protein: recombinant; tags: GST; chain copies: 2; dsDNA, one strand shown
How it was run: as §1

GST-ANAC055(1-171) = target: T2, GST-ANAC055(1-171) (Arabidopsis thaliana, UniProt Q9LDY8 1-171); details: protein: recombinant; tags: GST; chain copies: 2; dsDNA, one strand shown
T2 sequence: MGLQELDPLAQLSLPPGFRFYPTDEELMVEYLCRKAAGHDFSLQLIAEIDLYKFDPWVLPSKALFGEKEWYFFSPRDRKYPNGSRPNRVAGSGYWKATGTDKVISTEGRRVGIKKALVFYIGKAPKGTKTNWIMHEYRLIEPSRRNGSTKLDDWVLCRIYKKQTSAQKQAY
How it was run: as §1

GST-ATAF1 NAC domain = target: T3, GST-ATAF1 NAC domain (Arabidopsis thaliana, UniProt Q39013 7-158); details: protein: recombinant; tags: GST; chain copies: 2; dsDNA, one strand shown
T3 sequence: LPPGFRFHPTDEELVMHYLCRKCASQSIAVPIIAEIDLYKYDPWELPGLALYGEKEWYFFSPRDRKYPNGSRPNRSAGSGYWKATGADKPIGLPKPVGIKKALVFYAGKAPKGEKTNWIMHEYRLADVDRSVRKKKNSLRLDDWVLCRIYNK
How it was run: as §1

[1] = target: T4, GST-ANAC092(1-285) full length (Arabidopsis thaliana, UniProt Q9FKA0 1-285); details: protein: recombinant; tags: GST; chain copies: 2; dsDNA, one strand shown
T4 sequence: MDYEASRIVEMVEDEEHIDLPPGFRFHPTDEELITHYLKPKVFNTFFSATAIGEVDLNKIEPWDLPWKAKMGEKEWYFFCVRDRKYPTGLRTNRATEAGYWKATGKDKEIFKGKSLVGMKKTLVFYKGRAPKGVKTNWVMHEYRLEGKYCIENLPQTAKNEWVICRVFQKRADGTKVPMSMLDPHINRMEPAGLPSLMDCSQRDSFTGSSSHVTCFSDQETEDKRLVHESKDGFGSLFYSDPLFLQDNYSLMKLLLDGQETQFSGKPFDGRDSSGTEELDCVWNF
How it was run: as §1

GST-NST2(1-184) = target: T5, GST-NST2(1-184) (Arabidopsis thaliana, UniProt Q9M274 1-184); details: protein: recombinant; tags: GST; chain copies: 2; dsDNA, one strand shown
T5 sequence: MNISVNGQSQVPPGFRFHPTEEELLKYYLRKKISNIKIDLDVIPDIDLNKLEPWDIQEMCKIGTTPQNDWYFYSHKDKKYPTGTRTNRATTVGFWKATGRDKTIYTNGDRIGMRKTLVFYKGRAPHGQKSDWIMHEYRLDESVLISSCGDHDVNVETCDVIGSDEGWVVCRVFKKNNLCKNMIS
How it was run: as §1

GST-NTL8 NAC domain = target: T6, GST-NTL8 NAC domain (Arabidopsis thaliana, UniProt Q9XIN7 14-156); details: protein: recombinant; tags: GST; chain copies: 2; dsDNA, one strand shown
T6 sequence: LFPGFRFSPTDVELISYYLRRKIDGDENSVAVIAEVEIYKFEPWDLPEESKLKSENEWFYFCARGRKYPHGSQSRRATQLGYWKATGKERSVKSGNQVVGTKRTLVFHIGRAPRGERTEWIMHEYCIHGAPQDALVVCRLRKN
How it was run: as §1

GST-SND1(1-203) = target: T7, GST-SND1(1-203) (Arabidopsis thaliana, UniProt Q9LPI7 1-203); details: protein: recombinant; tags: GST; chain copies: 2; dsDNA, one strand shown
T7 sequence: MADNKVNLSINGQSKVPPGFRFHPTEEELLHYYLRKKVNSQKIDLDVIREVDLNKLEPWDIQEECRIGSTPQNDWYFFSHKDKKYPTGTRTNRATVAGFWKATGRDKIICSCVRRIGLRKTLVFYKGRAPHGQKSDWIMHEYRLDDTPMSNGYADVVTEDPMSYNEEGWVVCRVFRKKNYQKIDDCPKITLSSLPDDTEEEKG
How it was run: as §1

GST-VND3 NAC domain = target: T8, GST-VND3 NAC domain (Arabidopsis thaliana, UniProt Q9FH59 12-162); details: protein: recombinant; tags: GST; chain copies: 2; dsDNA, one strand shown
T8 sequence: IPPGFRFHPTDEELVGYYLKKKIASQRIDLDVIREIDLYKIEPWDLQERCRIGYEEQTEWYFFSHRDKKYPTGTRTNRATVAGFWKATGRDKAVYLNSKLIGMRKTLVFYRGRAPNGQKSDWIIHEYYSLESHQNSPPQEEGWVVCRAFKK
How it was run: as §1

GST-VND7 NAC domain = target: T9, GST-VND7 NAC domain (Arabidopsis thaliana, UniProt Q9C8W9 9-158); details: protein: recombinant; tags: GST; chain copies: 2; dsDNA, one strand shown
T9 sequence: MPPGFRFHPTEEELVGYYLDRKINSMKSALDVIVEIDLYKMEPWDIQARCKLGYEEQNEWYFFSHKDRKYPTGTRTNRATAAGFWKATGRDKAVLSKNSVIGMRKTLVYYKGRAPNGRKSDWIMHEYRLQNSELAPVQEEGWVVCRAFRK
How it was run: as §1

GST-WRKY1(266-371) = GST-WRKY1(266-371) (Arabidopsis thaliana, UniProt Q9SI37 266-371); details: protein: recombinant; tags: GST; dsDNA, one strand shown
How it was run: as §1

GST-NAP(1-166) = target: T10, GST-NAP(1-166) (Arabidopsis thaliana, UniProt O49255 1-166); details: protein: recombinant; tags: GST; chain copies: 2; dsDNA, one strand shown
T10 sequence: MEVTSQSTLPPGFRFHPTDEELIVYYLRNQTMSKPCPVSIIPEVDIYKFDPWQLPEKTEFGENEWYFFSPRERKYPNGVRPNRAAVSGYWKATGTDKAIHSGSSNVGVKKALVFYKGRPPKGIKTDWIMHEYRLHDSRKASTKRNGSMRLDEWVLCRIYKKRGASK
How it was run: as §1

GST-ANAC019 NAC domain = target: T11, GST-ANAC019 NAC domain (Arabidopsis thaliana, UniProt Q9C932 14-162); details: protein: recombinant; tags: GST; chain copies: 2; dsDNA, one strand shown
T11 sequence: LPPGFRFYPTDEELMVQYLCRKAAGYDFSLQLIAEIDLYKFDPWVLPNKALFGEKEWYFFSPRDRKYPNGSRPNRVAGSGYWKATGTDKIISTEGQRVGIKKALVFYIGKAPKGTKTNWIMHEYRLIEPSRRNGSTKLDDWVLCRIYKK
How it was run: as §1

GST-NTL6(1-168), sequence (Q9SCK6 1-168): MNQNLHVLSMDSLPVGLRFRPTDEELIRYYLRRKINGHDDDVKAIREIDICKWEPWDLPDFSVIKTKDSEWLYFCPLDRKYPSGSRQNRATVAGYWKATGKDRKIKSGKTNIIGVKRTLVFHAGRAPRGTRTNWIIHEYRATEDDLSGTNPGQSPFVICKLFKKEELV
GST-WRKY1(266-371), sequence (Q9SI37 266-371): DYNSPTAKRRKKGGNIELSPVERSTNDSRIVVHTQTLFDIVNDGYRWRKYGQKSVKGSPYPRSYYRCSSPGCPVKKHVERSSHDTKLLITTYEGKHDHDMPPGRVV

Sequence	binding signal (GST-ANAC092(1-176)) [E-score]	binding signal (GST-NTL6(1-168)) [E-score]	binding signal (GST-ANAC055(1-171)) [E-score]	binding signal (GST-ATAF1 NAC domain) [E-score]	binding signal [1] [E-score]	binding signal (GST-NST2(1-184)) [E-score]	binding signal (GST-NTL8 NAC domain) [E-score]	binding signal (GST-SND1(1-203)) [E-score]	binding signal (GST-VND3 NAC domain) [E-score]	binding signal (GST-VND7 NAC domain) [E-score]	binding signal (GST-WRKY1(266-371)) [E-score]	binding signal (GST-NAP(1-166)) [E-score]	binding signal (GST-ANAC019 NAC domain) [E-score]
ATAAGTAA	0.318	0.434	0.181	0.246	0.363	0.29	0.167	0.311	0.264	0.18	0.142	–	–
AAGTAATA	0.31	0.428	0.215	0.207	0.327	0.274	0.211	0.294	0.216	0.136	0.074	0.14	–
GCGTGCAC	0.372	–	0.158	0.154	0.415	0.169	–	0.198	0.16	0.216	0.0555	0.145	0.255
ACGTAAAA	0.366	0.161	0.331	0.35	0.406	0.312	0.0957	0.436	0.368	0.344	0.0914	0.326	0.336
GTACGTAA	0.432	0.174	0.42	0.408	0.441	0.276	0.167	0.337	0.417	0.44	0.0843	0.419	0.463
GCGTGTCA	0.331	–	0.195	0.193	0.408	0.0663	–	0.0867	0.0583	0.189	0.0865	0.186	0.231
AGTCAACA	0.161	0.0859	0.0844	0.152	0.0634	0.0624	0.0937	0.19	0.13	0.0805	0.488	–	0.125
GCAAGTCA	0.187	0.0738	–	0.0771	0.301	0.0804	–	0.175	0.115	0.12	0.423	–	–
CTTTCTTC	0.137	0.295	–	0.117	0.21	0.0636	0.41	0.181	0.074	0.0647	0.156	0.0839	–
CGTGGTCA	0.128	–	0.0851	0.0537	0.195	–	–	0.0883	0.164	0.128	0.431	–	0.189
GCACGTCA	0.449	–	0.341	0.317	0.465	0.229	–	0.29	0.368	0.38	0.195	0.341	0.421
ATAACGTA	0.418	0.119	0.19	0.289	0.423	0.37	–	0.465	0.334	0.156	0.0761	0.187	–
CGTATACG	0.195	–	0.363	0.407	0.283	0.0918	–	0.0859	0.321	0.395	0.0731	0.397	0.354
GTTCCGTA	0.351	–	0.448	0.438	0.373	0.179	–	0.377	0.375	0.439	0.0936	0.455	0.43
ATGACGTG	0.458	–	0.366	0.317	0.463	0.258	–	0.326	0.366	0.322	0.0849	0.36	0.311
ACAAGTCA	0.0976	0.0563	–	–	0.276	0.0664	0.0517	0.114	0.0796	0.0869	0.43	0.146	–
TACGTCAA	0.363	–	0.194	0.291	0.417	0.341	–	0.44	0.23	0.205	0.402	0.241	0.216
ACACGTCT	0.422	–	0.405	0.393	0.425	0.168	–	0.174	0.396	0.421	0.114	0.346	0.459
